Data on 17 compounds can be found in PubChem BioAssay (NCI).

About 83,000 compounds went through this panel and 20% of them were active in at least one assay; those are over-represented in the sample as a whole.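 A percent growth of 40 corresponds to 60% growth inhibition; 0 means no net growth; -100 means all cells died. Active threshold: below 10.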 Values without a mark were called inactive. Active and inactive are the calls of the source.

Test systems include T-47D breast; BT-549 breast; MDA-MB-435 melanoma; SW-620 colon; MCF7 breast; HCC-2998 colon; KM12 colon; HCT-116 colon.
Test in all cases: NCI-60 one-dose screen, 48 h (100 = growth as untreated, 0 = no growth, -100 = all killed)
What all share (settings): 10 µM unless noted

`Cc1csc(/N=C(N)/N=C(\N)c2cccc(Br)c2)n1`: the growth is 74.3% in the test with T-47D breast; 92.6% in the test on BT-549 breast; 46.2% with MDA-MB-435 melanoma; 84.4% in the test with SW-620 colon; 73.3% in the test with MCF7 breast; 97% with HCC-2998 colon. Further, the growth in the test on KM12 colon was 73.2%.

Regarding `Cc1[nH]c(C(=O)Nc2ccccc2OCc2cccc(C(=O)NC3CCNC3)c2)c(Cl)c1Cl` (stereo not drawn), the growth in the test with T-47D breast was 53.9%; with BT-549 breast, 83.8%; in the test with MDA-MB-435 melanoma, -53% (active); with SW-620 colon it was -66.3% (active); in the test on MCF7 breast it was -73.9% (active); with HCC-2998 colon, 5.81% (active). Moreover, the growth in the test with KM12 colon was -1.67% (active).

As to `N#C/C(=C\c1ccc(-c2ccc(Cl)cc2)o1)C(=O)Nc1ncc(Cc2ccc(Br)cc2)s1`, the growth in the test with T-47D breast was 18.7%; in the test on BT-549 breast, 24.7%; in the test on MDA-MB-435 melanoma, 11.3%; with MCF7 breast, 30.5%; with HCT-116 colon, -33% (active); in the test with HCC-2998 colon, 62.4%. In addition, the growth with KM12 colon was 9.51% (active).

Take `O=C(CSc1nc2ccccc2c(=O)n1-c1ccc(Cl)cc1)N/N=C/c1ccc(Oc2ccc(Cl)cc2)cc1`: the growth in the test on T-47D breast was 30.1%; in the test with BT-549 breast, -17.7% (active); in the test with MDA-MB-435 melanoma, 25.1%; in the test on SW-620 colon, 2.62% (active); in the test with MCF7 breast it was 15.5%; in the test on HCC-2998 colon, 20.3%. In addition, the growth with KM12 colon is 17.4%.

For the compound `COc1ccc(-c2cc(-c3ccc(N4CCOCC4)cc3)n3c(n2)nc2ccccc23)cc1OC`, the growth was 81% with T-47D breast; 82.3% with BT-549 breast; 93.1% in the test on MDA-MB-435 melanoma; 90.1% with MCF7 breast; 96% in the test with HCT-116 colon; 110% with HCC-2998 colon. Besides, the growth in the test with KM12 colon is 99%.

As for `COc1ccc(C(C)=C(c2ccc(OCCN3CCCCCC3)cc2)c2ccc(OCCN3CCCCCC3)cc2)cc1`, the growth was -32.2% (active) in the test with T-47D breast; 13.2% in the test on BT-549 breast; -83.7% (active) in the test on MDA-MB-435 melanoma; -50.4% (active) with SW-620 colon; -72.4% (active) in the test on MCF7 breast; -79.3% (active) in the test with HCC-2998 colon. In addition, in the test with KM12 colon, the growth is -24.8% (active).

Regarding `C#Cc1nc(/C=C/C(=O)NO)cs1`, the growth with T-47D breast was 67.9%; with BT-549 breast, 101%; in the test on MDA-MB-435 melanoma it was 61.1%; in the test with MCF7 breast it was 62.6%; in the test with HCT-116 colon, 23.8%; in the test with HCC-2998 colon, 111%. In addition, the growth in the test with KM12 colon was 56.3%.

As for `CCCCCc1ccc(S(=O)(=O)Nc2cc(-c3csc(N)n3)ccc2OC)cc1`, the growth in the test on T-47D breast is 83%; with BT-549 breast, 102%; with MDA-MB-435 melanoma it was 107%; in the test on MCF7 breast it was 66.1%; with HCT-116 colon it was 95.1%; in the test on HCC-2998 colon, 111%. The growth in the test on KM12 colon was 99.6%.

As for `CC(=C(c1ccc(OCCCN(C)C)cc1)c1ccc(OCCCN(C)C)cc1)c1ccc(Cl)cc1`, the growth with T-47D breast was 74.9%; in the test with BT-549 breast it was 109%; with MDA-MB-435 melanoma, 89.3%; with MCF7 breast, 37.9%; in the test on HCC-2998 colon, 81.7%; in the test on KM12 colon it was 84.2%.

`Cc1cc(=O)oc2cc(OCCCOc3ccc(/C=C/C(=O)Nc4ccc(Br)cc4)cc3)ccc12`: the growth is 57.7% in the test on T-47D breast; 78.8% with BT-549 breast; 97.3% in the test on MDA-MB-435 melanoma; 58.9% in the test with MCF7 breast; 85.4% with HCT-116 colon; 96.6% in the test with HCC-2998 colon. For the same compound, in the test with KM12 colon, the growth was 88.6%.

As for `CCOC(=O)c1c(NC(=O)c2ccc(C(F)(F)F)cc2)sc2c3c(ccc12)OCN(C)C3`, the growth is 4.14% (active) in the test on T-47D breast; -16.8% (active) with MDA-MB-435 melanoma; -52.4% (active) in the test with SW-620 colon; -61.7% (active) in the test on MCF7 breast; -75.8% (active) with HCT-116 colon; -13.8% (active) in the test with HCC-2998 colon. Further, the growth in the test with KM12 colon is 12.1%.

On to `CCN(CC)S(=O)(=O)c1ccc(-c2nc(C(Cl)Cl)nc3cc(-c4ccc(F)cc4)nn23)cc1`, for which the growth was 28% in the test with T-47D breast; 25.6% in the test with MDA-MB-435 melanoma; 23.5% in the test with SW-620 colon; 19.4% with MCF7 breast; 28.6% with HCT-116 colon; 7.38% (active) in the test on HCC-2998 colon. The growth with KM12 colon was 9.84% (active).

For `O=S(=O)(Oc1ccc(-c2cn3ccsc3n2)cc1)c1cccc(C(F)(F)F)c1`, the growth in the test with T-47D breast was 103%; in the test on BT-549 breast, 119%; in the test on MDA-MB-435 melanoma it was 99.5%; in the test on MCF7 breast, 90.1%; with HCT-116 colon it was 104%; in the test with HCC-2998 colon it was 120%. The growth with KM12 colon was 102%.

With `C#C[C@]1(O)CC[C@H]2[C@@H]3CC=C4c5sc(Nc6ccc(C)cn6)nc5CC[C@]4(C)[C@H]3CC[C@@]21C`, the growth in the test with T-47D breast was 18.9%; in the test with BT-549 breast, -12.7% (active); in the test with MDA-MB-435 melanoma, -51.8% (active); in the test with MCF7 breast, -68.9% (active); in the test with HCT-116 colon, 5.1% (active); with HCC-2998 colon it was 19.2%. The growth in the test on KM12 colon is -35.5% (active).

In the case of `Cc1ccc2c(n1)C(=O)C(Cl)=C(Nc1ccccc1C(=O)OC(C)(C)C)C2=O`, the growth in the test with T-47D breast was -25.2% (active); with BT-549 breast, 38.6%; in the test on MDA-MB-435 melanoma, 84.7%; with MCF7 breast, -60.1% (active); in the test with HCT-116 colon it was -84.6% (active); in the test with HCC-2998 colon, 92.3%. Further, the growth in the test with KM12 colon is 99.1%.

Regarding `CCOC(=O)c1c(NC(=O)c2cccc(C(F)(F)F)c2)sc2c1CCC(=O)C2`, the growth was 17.8% with T-47D breast; 59.4% in the test with MDA-MB-435 melanoma; 13.8% with SW-620 colon; 34.7% in the test on MCF7 breast; 12.3% in the test with HCT-116 colon; 87% with HCC-2998 colon. For the same compound, the growth in the test with KM12 colon was 32.2%.

With `CNC(=O)c1cc(Oc2ccc3c(c2)sc2nc(-c4ccc(N(C)C)cc4)cn23)ccn1`, the growth was 45.2% with T-47D breast; 36.5% with BT-549 breast; -37.8% (active) with MDA-MB-435 melanoma; 11.2% in the test on MCF7 breast; 8.11% (active) with HCT-116 colon; 0.825% (active) in the test with HCC-2998 colon. Besides, the growth in the test with KM12 colon was 23.2%.
